# Results taken from PubChem BioAssay (EPA / NIEHS).
# Values joined by “and” are separate entries in the source; they are usually repeats but may differ in a detail not shown here. Identical values can stand only once. Results filed as inconclusive are left out. Where a structure was tested more than once in an assay, its records may differ in their call. Active and inactive are the calls of the source. How the source made its calls, unless noted: active means hit-call score of the fitted dose curve at least 0.9, where 1 is the maximum; inactive means score below 0.9.
# Experiments:
# [1] = UKN2_HCS_IMR90_cell_viability: Viability Assessment in the University of Konstanz (UKN) Leist Lab Neural Crest Cell Migration Assay in human induced IMR90 Pluripotent Stem Cells (UKN2) (AID 2284233);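 further: cells exposed to compound for 24 h after a 24 h migration phase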
# Procedure, shortened: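 Viability read as calcein-AM fluorescence by high-content imaging, Hoechst co-stain, 30 min. Human iPSC (IMR90) neural crest cells had migrated 24 h into stopper-defined gaps before 24 h chemical exposure. Fitted bidirectionally relative to DMSO.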
# [2] = CCTE_Mundy_HCI_hNP1_Casp3_7: CCTE's Caspase-Glo 3/7 Assay in human neuroprogenitor cells for Apoptosis, Mundy Lab (AID 2284240)
# Procedure, shortened: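 Luminescent caspase-3/7 readout, 26.5 h post-dose, in human neural progenitor cells from WA09 embryonic stem cells. Cells grew 40–44 h at 37 °C, 5% CO2 before chemical addition. Activity analysed as signal increase over DMSO baseline.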
# [3] = TAMU_HCS_1.5hr_SingleDonor1434_Cytotoxicity: Cytotoxicity Assessment using High-content Screening (HCS) Fluorescent Imaging for the Texas A&M University (TAMU) 1.5-hr Human Induced Pluripotent Stem Cell (iPSC)-derived Cardiotoxicity Assay (AID 2284234; active means hit-call score of the fitted dose curve at least 0.9, where 1 is the maximum)
# Procedure, shortened: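 Nuclear counts from Hoechst 33342 imaging define cytotoxicity here, with EC10 (10% cell-count loss relative to DMSO) as point of departure. iPSC cardiomyocytes received 0.2-100 uM test chemical in 0.5% DMSO for 1.5 h at 37 C.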
# [4] = TAMU_PeakParms_SingleDonor1434_QT: Texas A&M University (TAMU) 1.5-hr Human Induced Pluripotent Stem Cell (iPSC)-derived Cardiomyocytes Calcium (Ca+2) Flux Assay for Cardiotoxicity: QT (decay-rise ratio) (AID 2284235; active means hit-call score of the fitted dose curve at least 0.9, where 1 is the maximum)
# Procedure, shortened: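 Decay/rise ratio of calcium-flux fluorescence scored after 90 min exposure (37C) of donor 1434 iPSC cardiomyocytes to 0.2–100 uM (0.5% DMSO). Beat-cessation and severe-notch points removed; POD is EC05, a 5% rise over DMSO.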
# [5] = CCTE_Mundy_HCI_Cortical_NOG_NeuronCount: CCTE's Neurite Outgrowth Assay in rat cortical cells for Neuron Count, Mundy Lab (AID 2284236; active means hit-call score of the fitted dose curve at least 0.9, where 1 is the maximum;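 further: neurons counted by imaging betaIII-tubulin and Hoechst stained cortical cells; cells exposed to compound for about 48 hours before fixation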)
# Procedure, shortened: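 Read-out: neuron number by high-content imaging of betaIII-tubulin (Alexa Fluor-488) and Hoechst-labelled rat primary cortical cells.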
# [6] = read-out: Interleukin 17A (IL17A), IL17A (gene 3605); assay: BSK_BT_xIL17A: BioMAP Diversity Plus: BT Assay for Interleukin 17A (IL17A) Biomarker Activity (AID 2284229); settings: primary human B cells with PBMC
# Procedure, shortened: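 Luminex xMAP readout of secreted IL-17A; human B cell + PBMC co-culture; 24 h post-dose; positive-direction fit vs DMSO negative control.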
# [7] = read-out: Vascular cell adhesion molecule 1 (VCAM1), VCAM1 (gene 7412); assay: BSK_MyoF_VCAM1: BioMAP Diversity Plus: MyoF Assay for Vascular cell adhesion molecule 1 (VCAM1) Biomarker Activity (AID 2284231); settings: primary human lung fibroblasts
# Procedure, shortened: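 MyoF system, lung fibroblasts; 24 h post-dose; VCAM-1 by ELISA; gain-of-signal fit vs DMSO baseline.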
# [8] = read-out: Collagen I, COL1A1 (gene 1277); assay: BSK_MyoF_CollagenI: BioMAP Diversity Plus: MyoF Assay for Collagen I Biomarker Activity (AID 2284238); settings: primary human lung fibroblasts
# Procedure, shortened: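 ELISA readout of Collagen I after 24 h chemical treatment of primary human lung fibroblast cultures; gain of signal scored relative to DMSO vehicle baseline.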
# [9] = read-out: Collagen III, COL3A1 (gene 1281); assay: BSK_MyoF_CollagenIII: BioMAP Diversity Plus: MyoF Assay for Collagen III Biomarker Activity (AID 2284239); settings: primary human lung fibroblasts
# Procedure, shortened: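 Lung fibroblast culture; 24 h compound exposure; collagen III by ELISA; gain-of-signal fit vs DMSO baseline.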
# [10] = CCTE_Mundy_HCI_Cortical_NOG_BPCount: CCTE's Neurite Outgrowth Assay in rat cortical cells for Branch Point Count, Mundy Lab (AID 2284237)
# Procedure, shortened: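 Measured 50.33 h after dosing, this morphology endpoint uses rat primary cortical cultures labelled for betaIII-tubulin. Branch points are quantified by high-content imaging, with DMSO as negative control and baseline.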
compound,measurement,setting,value
O=C(O)C(F)(OC(F)(F)C(F)(F)C(F)(F)F)C(F)(F)F (stereo unspecified),outcome,[1],inactive
same,outcome,[2],inactive
CCCCC(CC)COP(=O)(Oc1ccccc1)Oc1ccccc1 (stereo unspecified),AC50,[3],50 µM (active)
same,outcome,[4],inactive
CC(C)(C)c1ccccc1OP(=O)(Oc1ccccc1)Oc1ccccc1,AC50,[5],26.2 µM (active)
OCC(F)(F)OC(F)(F)C(F)(F)OC(F)(F)C(F)(F)OC(F)(F)F,outcome,[2],inactive
ClC(Cl)=C(c1ccc(Cl)cc1)c1ccccc1Cl,AC50,[6],27.3 µM (active)
same,AC50,[7],5.1 µM (active)
same,AC50,[8],4.93 µM (active)
same,AC50,[9],7.34 µM (active)
CCOP(=S)(OCC)SCS(=O)(=O)CC,outcome,[6],inactive
same,outcome,[7],inactive
same,outcome,[8],inactive
same,outcome,[9],inactive
c1cc2c3c(cccc3c1)CC2,outcome,[3],inactive
same,outcome,[4],inactive
C=CC(=O)OCC(F)(F)C(F)F,AC50,[6],30 µM (active) and 31.8 µM (active)
same,AC50,[7],44.1 µM (active) and 32.7 µM (active)
same,AC50,[8],46.7 µM (active) and 44.9 µM (active)
same,AC50,[9],48.7 µM (active)
same,outcome,[9],inactive
same,outcome,[2],inactive
O=C(O)C(F)(F)OC(F)(F)C(F)(F)OC(F)(F)C(=O)O,outcome,[6],inactive
same,outcome,[7],inactive
same,outcome,[8],inactive
same,outcome,[9],inactive
same,outcome,[2],inactive
CCOP(=S)(OCC)SCSc1ccc(Cl)cc1,outcome,[6],inactive
same,outcome,[7],inactive
same,outcome,[8],inactive
same,outcome,[9],inactive
O=P1(N(CCCl)CCCl)NCCCO1 (stereo unspecified),outcome,[5],inactive
same,outcome,[10],inactive
same,outcome,[2],inactive
CCOc1ccc(C(C)(C)COCc2cccc(Oc3ccccc3)c2)cc1,outcome,[10],inactive
same,outcome,[2],inactive
O=C(O)C=CC(F)(C(F)(F)F)C(F)(F)F,outcome,[6],inactive
same,outcome,[7],inactive
same,outcome,[8],inactive
same,outcome,[9],inactive
same,outcome,[2],inactive
